Hits are enriched below; roughly 4.8% of the tested compounds scored in any of these assays.
ssDAF12 agonist: activates DAF-12 receptor from parasite S. stercoralis; activation, % at 6.8 µM; AID 652126; HEK293 ssDAF-12/GRIP1 lit1-tk-luc reporter, luminescence; % of 3 µM dafachronic acid response; hit rate 1% among 370,000;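 active = activation above the mean over all tested compounds plus 3 SD, cut at about 0.9% in these data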;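 note: 0% = DMSO-only wells and 100% = 3 µM delta7-dafachronic acid wells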
hcDAF12 agonist: H. contortus DAF-12 activation, primary screen. HEK293 hcDAF-12 lit1-tk-luc reporter, luminescence; 0% DMSO, 100% Δ7-dafachronic acid. activation, % at 6.8 µM. hit rate 1.4% among 370,000. AID 652067;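 active = activation above the mean of all tested compounds plus 3 SD, cut at about 5.5% in these data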;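 note: 100% = response to 3 µM Δ7-dafachronic acid high control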
hgDAF-12 ag: activates the H. glycines DAF-12 receptor ligand-binding domain; HEK293 GAL4-hgDAF12 UAS-luciferase reporter, agonist luminescence; normalized to butyrate control; hit rate 1.8% among 370,000; activation, % at 6.8 µM; AID 687014;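 active = activation above a cutoff set at the mean of all screened compounds plus 3 SD, cut at about 10% in these data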;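 note: 0% = DMSO wells and 100% = sodium butyrate wells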
DAX1 inh-1: NR0B1 (DAX1) inhibition; HEK293 Gal4-DAX1 luciferase reporter, luminescence; inhibition, % at 6.75 µM; hit rate 0.99% among 340,000;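 active = inhibition above the mean over all tested compounds plus 3 SD, cut at about 4.2% in these data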;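 note: 0% = DAX1-transfected cells with DMSO and 100% = empty-vector control cells with DMSO; inhibition shows as a rise in luminescence from relieved DAX1 repression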
Target sequence (P51843 207-470 limits assumed): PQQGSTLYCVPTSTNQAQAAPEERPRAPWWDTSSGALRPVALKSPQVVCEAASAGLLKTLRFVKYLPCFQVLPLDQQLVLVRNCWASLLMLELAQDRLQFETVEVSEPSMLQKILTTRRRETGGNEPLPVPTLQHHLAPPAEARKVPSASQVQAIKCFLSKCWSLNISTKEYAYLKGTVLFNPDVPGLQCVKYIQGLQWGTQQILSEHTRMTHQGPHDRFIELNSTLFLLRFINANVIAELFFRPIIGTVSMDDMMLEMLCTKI
DAX1 inh-2: DAX1 (NR0B1) inhibition, primary screen; HEK293T StAR-luciferase reporter, SF-1/DAX-1 repression relief; inhibition, % at 6.8 µM; hit rate 1.1% among 370,000; AID 652010;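 active = inhibition above the mean over all tested compounds plus 3 SD, cut at about 3.6% in these data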;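 note: 0% = DAX-1 cells with DMSO and 100% = cells lacking DAX-1 with DMSO; higher inhibition means more luminescence from relief of DAX-1 repression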
SMARCA2 activ: SMARCA2 function activation, primary screen. MG213 cells, MMTV-luciferase reporter, dexamethasone, overnight. activation, % at 9.1 µM. hit rate 1% among 370,000. AID 652017; in the data active = activation above about 7.8%;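 note: 0% = vehicle wells and 100% = reference activator wells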
Starred values were filed as active, the others as inactive; . = not tested or not shown.

SMILES | ssDAF12 agonist | hcDAF12 agonist | hgDAF-12 ag | DAX1 inh-1 | DAX1 inh-2 | SMARCA2 activ
Clc1cc(Cl)c2nc(N3CCCC3)sc2c1 | 0 | 2 | 11* | 1 | 3 | -6
Cc1ccc(CNC(=O)OC(C)(C)C)c(/C=C/S(=O)(=O)NC2CCCC2)c1 | -1 | 0 | 1 | . | -1 | -2
O=C(c1ccc(Cl)cc1)C1CCN(c2ncnc3sccc23)CC1 | -3 | -6 | -5 | . | . | .
O=c1[nH]c(-c2ccccc2)nnc1-c1ccccc1 | -1 | 1 | 5 | 2 | 1 | 1
COc1ccc(C(CNC(=O)Cc2ccccc2Cl)N2CCCCC2)cc1 (stereo not drawn) | -1 | 0 | 0 | 1 | 0 | -3
CCn1cnc2cc(NCc3ccc(C)cc3)ccc21 | -1 | 1 | 4 | 2 | 4.4* | 3
Cc1nc(C(F)(F)F)ccc1C(=O)N1CCC1(C)C(=O)NS(=O)(=O)c1cccc(Cl)c1 (stereo not drawn) | -1 | 1 | -1 | . | -1 | -3
COc1ccc(Cl)cc1-c1nc(SCC(=O)NC(C)C(C)C)n[nH]1 (stereo not drawn) | -2 | -1 | 0 | 7.3* | 0 | -1
c1ccc(CCn2nnnc2CN2CCCc3ccccc32)cc1 | 0 | 5.8* | 1 | 0 | 0 | -4
Cc1cc(C)n(-c2cc(N3CCN(S(=O)(=O)c4ccc(C)c(C)c4)CC3)ccc2[N+](=O)[O-])n1 | -1 | 2 | -1 | 5.4* | 0 | 1
Cc1ccc(C2=CC(c3cccs3)n3nnnc3N2)cc1 (stereo not drawn) | 1.0* | 4 | 2 | 1 | 0 | 0
COC(=O)CC1C(=O)NCCN1C(=S)Nc1ccc(F)cc1 (stereo not drawn) | -1 | 1 | 2 | 5.2* | 0 | -4
COP(=O)(OC)OC(C(=O)c1ccccc1)c1ccc(Cl)cc1 (stereo not drawn) | -2 | -1 | -1 | . | -1 | -7
CCC(C)N(C(=O)COC(=O)CCc1c[nH]c2ccccc12)C1CCS(=O)(=O)C1 (stereo not drawn) | -1 | 1 | 0 | 1 | 0 | -2
COc1ccc(S(=O)(=O)NCC2(N3CCOCC3)CCCCC2)cc1OC | -1 | -1 | -1 | 0 | -1 | 1
COc1cccc(NC(=O)Nc2ccc(CC(=O)O)cc2)c1 | -1 | -1 | -5 | 0 | 0 | -2
COc1ccc(-c2noc(C3CCCN(C(=O)Nc4ccccc4F)C3)n2)cc1 (stereo not drawn) | -1 | 0 | 11* | -2 | 1 | 3
O=C(CSc1ncnc2c1cnn2-c1ccccc1)Nc1ccccc1 | -1 | 1 | 1 | -1 | 1 | -3
COc1ccc(NC(=O)N2CCCCC2c2cccnc2)cc1 (stereo not drawn) | 0 | 5.6* | 11* | 0 | 1 | -2
COc1ccc(C(=O)NNC(=O)c2ccncc2)cc1 | -1 | -4 | 0 | -1 | 0 | -2
Clc1ccc(OCc2cnc(Cl)s2)cc1 | -1 | -1 | 3 | 1 | 1 | 1
COc1ccc(-c2nc(SC)n(C(=O)c3ccco3)n2)cc1 | -1 | 3 | 6 | 4.2* | 1 | -1
COc1cc(C(=O)C(=O)N2CCC(Cc3ccccc3)CC2)cc2ccccc12 | -1 | 0 | -1 | . | 0 | -4
CC(=O)c1sc(N/N=C\c2ccccc2O)nc1C | 0 | 5 | 25* | 2 | 1 | 5
CCc1ccc(-c2csc(NC(=O)C3=COCCO3)n2)cc1 | 0 | 2 | 5 | 1 | 4.2* | -3
COc1ccc(N(C)C(=O)Cc2c(C(=O)O)[nH]c3ccccc23)cc1 | -1 | 2 | 1 | 0 | 0 | 2
COc1ccc(Cl)cc1C(=O)O/N=C(\N)c1ccc(Cl)cc1 | -1 | 6.0* | 1 | 3 | 1 | 4
O=C1OCC2=C1C(c1ccc(Cl)cc1)CC(=O)N2c1ccc(F)cc1 (stereo not drawn) | -1 | 0 | 6 | -1 | -1 | -2
CNC(=S)NNC(=O)c1oc2nc(-c3ccccc3)cc(C)c2c1N | 0 | 6.1* | 1 | 2 | 1 | -5
